# Data as given in PubChem BioAssay (NCATS).
# Inconclusive results are not listed. The source made the active and inactive calls. Calls follow the shape of the dose curve; as a rule, active = well fitted curve in the direction sought with a large enough effect; inconclusive = small, poorly fitted or top-dose-only effect, or another doubt; inactive = no such curve, though single readings can be large; an effect the other way counts as inactive or inconclusive. Residues, ends and D or L forms follow the SMILES beside them. *: point of attachment. Cbz = O=C(OCc1ccccc1)*
# Key:
# [1] = qHTS of pediatric cancer cell lines to identify multiple opportunities for drug repurposing: Confirmatory screen for Rh41 cells (AID 1347123); settings: Rh41 rhabdomyosarcoma cells, viability/cytotoxicity qHTS; series mostly up to 45.9 µM;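 also: 48 h compound exposure; nearly all actives have a fitted effect of over 60% in size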
# Method in brief: (§1)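 Cells (500-1,000/well) in growth media were settled 5 h at 37 degrees C, then given compounds for 48 h. Viability was read as CellTiter-Glo luminescence. Primary runs used MIPE at 11 points (0.78 nM-46 µM) and NPC at 8 points (0.59 nM-46 µM); follow-ups used 11 points.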
# [2] = qHTS of pediatric cancer cell lines to identify multiple opportunities for drug repurposing: Confirmatory screen for RD cells (AID 1347124); settings: RD rhabdomyosarcoma cell viability; series mostly up to 45.9 µM;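 also: cells exposed to compound for 48 h before viability readout; nearly all actives have a fitted effect of over 65% in size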
# Method in brief: as §1
# [3] = qHTS of pediatric cancer cell lines to identify multiple opportunities for drug repurposing: Confirmatory screen for Rh18 cells (AID 1347125); settings: Rh18 rhabdomyosarcoma cells, viability; series mostly up to 45.9 µM; also: nearly all actives have a fitted effect of over 55% in size
# Method in brief: as §1
# [4] = qHTS of pediatric cancer cell lines to identify multiple opportunities for drug repurposing: Confirmatory screen for Saos-2 cells (AID 1347127); settings: Saos-2 osteosarcoma cell viability; series mostly up to 45.9 µM; also: nearly all actives have a fitted effect of over 60% in size
# Method in brief: as §1
# [5] = qHTS of pediatric cancer cell lines to identify multiple opportunities for drug repurposing: Confirmatory screen for OHS-50 cells (AID 1347128); settings: OHS-50 osteosarcoma cells viability; series mostly up to 45.9 µM;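 also: compound exposure lasted 48 h at 37 degrees C; nearly all actives have a fitted effect of over 55% in size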
# Method in brief: as §1
# [6] = qHTS of pediatric cancer cell lines to identify multiple opportunities for drug repurposing: Confirmatory screen for SK-N-SH cells (AID 1347129); settings: SK-N-SH neuroblastoma cell viability; series mostly up to 46.1 µM;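 also: cells exposed to compound for 48 h before viability read; nearly all actives have a fitted effect of over 60% in size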
# Method in brief: as §1
# [7] = qHTS of pediatric cancer cell lines to identify multiple opportunities for drug repurposing: Confirmatory screen for Rh30 cells (AID 1347126); settings: Rh30 rhabdomyosarcoma cell viability; series mostly up to 45.9 µM; also: nearly all actives have a fitted effect of over 55% in size
# Method in brief: as §1
# Potency is read from the fitted curve at half-maximal effect.
SMILES,Potency [1],Potency [2],Potency [3],Potency [4],Potency [5],Potency [6],Potency [7]
CC(C)C[C@@H](C=O)NC(=O)[C@H](CC(C)C)NC(=O)[C@H](CC(C)C)NC(=O)OCc1ccccc1 (Cbz-Leu-Leu-Leu-aldehyde),1.17 µM (active),0.657 µM (active),1.65 µM (active),1.47 µM (active),0.928 µM (active),0.833 µM (active),
C=CC(=O)Nc1ccc2ncnc(Nc3ccc(OCc4cccc(F)c4)c(Cl)c3)c2c1,0.465 µM (active),1.47 µM (active),16.5 µM (active),7.37 µM (active),6.57 µM (active),16.6 µM (active),
Cn1cc(-c2cnn3c(N)c(Br)c([C@H]4CCCNC4)nc23)cn1,23.3 µM (active),inactive,inactive,,,18.7 µM (active),3.69 µM (active)
Nc1ncn([C@@H]2O[C@H](CO)[C@@H](O)[C@@H]2O)c(=O)n1,16.5 µM (active),20.8 µM (active),20.8 µM (active),20.8 µM (active),5.85 µM (active),16.6 µM (active),
CC(=O)NCC(=O)N1[C@H]2CC[C@H]1c1cc(Nc3ncc(C(F)(F)F)c(NC4CCC4)n3)ccc12,1.31 µM (active),13.1 µM (active),2.93 µM (active),0.585 µM (active),2.61 µM (active),2.09 µM (active),
CN(C)c1ccc(C(=O)NCCCCCCC(=O)NO)cc1,1.17 µM (active),2.33 µM (active),1.47 µM (active),2.93 µM (active),,2.35 µM (active),
CNC(=O)Nc1ccc(-c2nc(N3CC4CCC(C3)O4)c3cnn(C4CCC5(CC4)OCCO5)c3n2)cc1,0.131 µM (active),0.522 µM (active),0.233 µM (active),1.31 µM (active),3.29 µM (active),1.32 µM (active),
CC(=O)O[C@H]1C[C@@H]2CC[C@H]3[C@H]4C[C@H]([N+]5(C)CCCCC5)[C@@H](OC(C)=O)[C@@]4(C)CC[C@@H]3[C@@]2(C)C[C@H]1N1CCCCC1,7.37 µM (active),inactive,10.4 µM (active),,16.5 µM (active),20.9 µM (active),
FC(F)c1nc2ccccc2n1-c1nc(N2CCOCC2)nc(N2CCOCC2)n1,2.93 µM (active),8.27 µM (active),1.85 µM (active),0.827 µM (active),1.65 µM (active),2.35 µM (active),
Nc1nc2c(c(=O)[nH]1)N(C=O)[C@H](CNc1ccc(C(=O)N[C@@H](CCC(=O)O)C(=O)O)cc1)CN2,inactive,inactive,inactive,inactive,inactive,inactive,
C#CCC(Cc1cnc2nc(N)nc(N)c2n1)c1ccc(C(=O)N[C@@H](CCC(=O)O)C(=O)O)cc1 (stereo partly specified),inactive,0.233 µM (active),inactive,,0.0414 µM (active),inactive,
C=CCNC1=C2C[C@@H](C)C[C@H](OC)[C@@H](O)[C@@H](C)C=C(C)[C@H](OC(N)=O)[C@@H](OC)C=CC=C(C)C(=O)NC(=CC1=O)C2=O,0.737 µM (active),0.131 µM (active),0.585 µM (active),,11.7 µM (active),1.87 µM (active),4.14 µM (active)
Cc1[nH]c(C=C2C(=O)Nc3ccccc32)c(C)c1CCC(=O)O,inactive,inactive,inactive,inactive,inactive,inactive,
Cc1ccc([N+](=O)[O-])cc1S(=O)(=O)N(C)N=Cc1cnc2ccc(Br)cn12,0.329 µM (active),4.65 µM (active),1.31 µM (active),2.33 µM (active),0.465 µM (active),0.235 µM (active),4.65 µM (active)
C[C@@H](Oc1ccc2[nH]nc(C=Cc3cnn(CCO)c3)c2c1)c1c(Cl)cncc1Cl,0.104 µM (active),5.22 µM (active),3.69 µM (active),2.61 µM (active),4.14 µM (active),inactive,4.14 µM (active)
CCOC(=O)[C@@H](N)Cc1ccc(-c2cc(O[C@H](c3ccc(Cl)cc3-n3ccc(C)n3)C(F)(F)F)nc(N)n2)cc1,14.7 µM (active),,,,,,
CC(=O)[C@]1(O)Cc2c(O)c3c(c(O)c2[C@@H](O[C@H]2C[C@H](N)[C@@H](O)[C@H](C)O2)C1)C(=O)c1ccccc1C3=O,0.329 µM (active),0.737 µM (active),6.57 µM (active),inactive,1.31 µM (active),0.209 µM (active),
COc1cccc2c1C(=O)c1c(O)c3c(c(O)c1C2=O)C[C@@](O)(C(=O)CO)C[C@H]3O[C@H]1C[C@H](N)[C@H](O)[C@H](C)O1,,,1.47 µM (active),,,,
